# Assay outcomes deposited in PubChem BioAssay by Sanford-Burnham Center for Chemical Genomics.
# In the library only some 1.4% were active in any assay of this set; here they are far more common.
# NPR2 activator: GC-B (human) receptor activation; P20594; HEK293-GC-B cells, CNP EC30, cGMP TR-FRET; 0% at EC30 CNP, 100% saturating CNP; activation, % at 10 µM; 370,000 tested, 0.11% active; AID 1920062;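 active means activation at 10 µM reaching about 35% in either raw or pattern-adjusted values, limit read from the data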
# A3G deaminase: blocks human APOBEC3G single-stranded DNA deamination; 330,000 tested, 0.28% active; AID 493012; Q9HC16; inhibition, % at 20 µM; recombinant A3G, ssDNA deamination FAM/TAMRA fluorescence;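 active means inhibition of at least 40% at 20 µM, with no more than 30% in the related APOBEC3A deaminase screen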;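 further: plate controls were DMSO wells with A3G for no effect and wells lacking A3G enzyme for full effect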
# NPR1 activator: GC-A (human) enzyme activation. activation, % at 10 µM. HEK293 GC-A cells, cGMP TR-FRET, EC30 ANP; 0% at EC30 ANP, 100% saturating ANP. 370,000 tested, 0.14% active. P16066; in the data active means activation above about 40%
# APOBEC3A inh: blocks human APOBEC3A ssDNA deamination; 330,000 tested, 0.41% active; inhibition, % at 20 µM; recombinant A3A, FAM/TAMRA ssDNA deamination fluorescence; P31941;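 active means at least 40% inhibition at 20 µM here, with at most 30% in a related deaminase screen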;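 further: plate controls were A3A with DMSO for no effect and wells lacking A3A enzyme for full effect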
# Target sequence (P31941 whole entry, looked up): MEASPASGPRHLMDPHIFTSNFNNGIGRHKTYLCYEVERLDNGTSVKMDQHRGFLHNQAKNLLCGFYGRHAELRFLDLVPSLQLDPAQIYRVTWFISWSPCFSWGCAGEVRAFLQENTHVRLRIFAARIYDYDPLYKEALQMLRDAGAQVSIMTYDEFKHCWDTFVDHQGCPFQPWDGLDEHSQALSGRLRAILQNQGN
# FAS TE block: blocks the thioesterase domain of human fatty acid synthase; recombinant FAS-TE, OMFH fluorogenic substrate, fluorescence endpoint; P49327; inhibition, % at 15 µM; 360,000 tested, 0.67% active;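 active means compounds whose normalised, plate-corrected inhibition of enzyme fluorescence in the single-dose primary screen is 50% or more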;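 further: 0% = DMSO with enzyme and 100% = substrate without enzyme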
# A3A conf: APOBEC3A (human) deaminase inhibition, confirmed; shares compounds with APOBEC3A inh; recombinant A3A, ssDNA deaminase UDG fluorescence assay; inhibition, % at 20 µM; 1,400 tested, 63% active; AID 493151;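 active means inhibition reaching a set limit, 80% of the first screen's cutoff, at 20 µM in any replicate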;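 further: plate controls were DMSO wells with A3A for no effect and wells lacking A3A enzyme for full effect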
# UDG A3A counter: UDG inhibition in APOBEC3A counter-screen; shares compounds with APOBEC3A inh; UDG counterscreen, FAM/TAMRA uracil oligo fluorescence; inhibition, % at 20 µM; 1,000 tested, under 10 active; AID 504714; call rule not given here
# A3G conf: APOBEC3G (human) deaminase inhibition, confirmed; shares compounds with A3G deaminase; recombinant A3G ssDNA deaminase, UDG/FAM-TAMRA fluorescence; inhibition, % at 20 µM; 890 tested, 72% active;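 active means inhibition reaching a set limit in any replicate at 20 µM, the limit being 80% of the first screen's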
# UDG ctr A3G: E. coli UDG inhibition in APOBEC3G counter-screen | shares compounds with A3G deaminase | UDG counterscreen, FAM/TAMRA oligo fluorescence | inhibition, % at 20 µM | 710 tested, under 10 active | AID 504715;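 active means compounds giving 40% or more inhibition at 20 µM in any one of the three replicates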;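 further: plate controls were DMSO wells with UDG and oligo for no effect and DMSO wells lacking both for full effect; inhibitors lower the FAM signal released by uracil excision and alkaline cleavage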
# Target sequence (P12295 whole entry, looked up): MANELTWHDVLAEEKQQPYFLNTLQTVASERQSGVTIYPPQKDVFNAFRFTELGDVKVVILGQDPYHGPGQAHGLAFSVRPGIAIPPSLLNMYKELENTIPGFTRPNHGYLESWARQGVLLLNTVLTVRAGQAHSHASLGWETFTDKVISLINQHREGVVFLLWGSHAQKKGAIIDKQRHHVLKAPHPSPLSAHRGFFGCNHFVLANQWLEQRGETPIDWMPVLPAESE
# FAS-TE inh conf: confirmation of human fatty acid synthase thioesterase inhibitors; shares compounds with FAS TE block; recombinant FAS-TE, OMFH fluorogenic substrate, fluorescence; inhibition, % at 15 µM; 2,300 tested, 45% active;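 active means compounds inhibiting the enzyme by at least 50% at 15 µM in any one of the replicates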;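 further: 0% = enzyme with DMSO only and 100% = wells lacking enzyme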
# The depositor's hits bear a star; / = not tested or not shown; ! = a repeat was not active.
SMILES,NPR2 activator,A3G deaminase,NPR1 activator,APOBEC3A inh,FAS TE block,others
Clc1cc(Cl)cc(CN2Cc3ccccc3-n3nncc3C2)c1,-5,/,-6,/,/,
C[N+]1(C)C2CCC1CC(OC(=O)c1c[nH]c3ccccc13)C2 (configuration not stated),-2,18,3,72*,-2,A3A conf=84*;UDG A3A counter=2
O=[N+]([O-])c1ccccc1Cl,0,-12,3,-5,-4,
c1cncc(C2Nc3cccc4cccc(c34)N2)c1,1,45*,7,22,-2,A3G conf=64*
COc1ccc(NC(=O)c2cn(CCC#N)nc2-c2ccc(OC)c(OC)c2)cc1,-2,-6,-1,1,-2,
O=C1NC(=O)C(Sc2ccccc2[N+](=O)[O-])C(=O)N1,4,46*,4,-3,-1,A3G conf=63*;UDG ctr A3G=-4
Cc1ccc(N2C(=O)NC(=O)/C(=C\c3cc(C)n(-c4cc(C(=O)O)cc(C(=O)O)c4)c3C)C2=O)cc1,3,17,-1,54*,-3,A3A conf=28*;UDG A3A counter=0
COc1ccc(-c2nn(CCC#N)cc2C(=O)Nc2ccc(C(C)=O)cc2)cc1[N+](=O)[O-],-2,16,4,-4,85*,FAS-TE inh conf=91*
COC(=O)C1=C(c2ccc(OC(F)(F)F)cc2)C[C@@H]2CC[C@H]1N2C(=O)NCc1ccco1,-3,/,-2,/,/,
CCOC(=O)[C@]12Cc3cc(C)ccc3[C@H]1N(CCC(=O)OC)C(=O)c1ccccc12,-14,/,-12,/,42,
CCCCN1CCN(C(=O)COc2cc(=O)n(C)c3ccccc23)CC1,-4,/,-1,/,/,
O=c1[nH]c2ccccc2n1C1CCN(C(c2cccc3ccccc23)c2nnnn2-c2ccc3c(c2)OCCO3)CC1 (configuration not stated),2,/,2,/,72*,FAS-TE inh conf=14
COc1ccc(N/N=C/c2c(O)n(-c3ccc(C)c(C)c3)c(=O)[nH]c2=O)cc1,-2,51*,-4,-2,-10,A3G conf=17;UDG ctr A3G=2
O=[N+]([O-])c1ccc(O)c([N+](=O)[O-])c1,-1,-8,1,-1,1,
C[N+](C)(C)CCc1ccc(O)cc1,0,25,0,65*,-6,A3A conf=77*;UDG A3A counter=3
C[N+]1(C)CCc2cc3c(cc2[C@H]1[C@@H]1OC(=O)c2c1ccc1c2OCO1)OCO3,5,23,0,46*!,-3,A3A conf=80*;UDG A3A counter=1
O=C(O)c1cccc2nc3ccccc3nc12,-13,72*,0,3,-3,A3G conf=24*;UDG ctr A3G=2
O=C(C1CC(c2ccc(Cl)c(Cl)c2)=NO1)N1CCC2(CC1)OCCO2 (configuration not stated),0,0,7,1,57*,FAS-TE inh conf=66*
O=C1C=CC(=O)C=C1,7,82*,0,5,-1,A3G conf=88*;UDG ctr A3G=-3
C=C1[C@@H](C)C2[C@H](Cc3ccccc3)NC(=O)[C@]23[C@H](OC(C)=O)/C=C/[C@@](C)(O)C(=O)[C@@H](C)C/C=C/[C@H]3[C@@H]1O (some centres not stated),-19,/,-22,/,/,
O=C(COC(=O)c1cc(Br)cc(Br)c1O)NC12CC3CC(CC(C3)C1)C2,1,/,-2,/,25,
COC(=O)c1ccccc1-n1c(C)nc2ccccc2c1=O,1,-7,1,-1,-2,
COc1ccc(-n2nnnc2C(c2cc3ccccc3o2)N2CCC(n3c(=O)[nH]c4ccccc43)CC2)cc1 (configuration not stated),3,/,-3,/,40,
c1ccc(-c2nc3ccccc3nc2-c2ccc(CN3CCC(n4nnc5ccccc54)CC3)cc2)cc1,4,/,0,/,/,
CCOC(=O)[C@]12Cc3cc(Cl)ccc3[C@H]1N(C)C(=O)c1cc(OC)ccc12,-16,/,-20,/,27,
SMILES,NPR2 activator,A3G deaminase,NPR1 activator,APOBEC3A inh,FAS TE block,others
O=[N+]([O-])c1cc([As](=O)(O)O)ccc1O,3,6,0,83*,-1,A3A conf=51*;UDG A3A counter=-1
COc1ccc(CN2CCNCC2)c(OC)c1OC,4,-3,5,57*!,-3,A3A conf=62*;UDG A3A counter=-2
COc1ccc(N/N=C/c2c(O)n(-c3cccc(C)c3)c(=O)[nH]c2=O)cc1,-1,54*,-3,0,-5,A3G conf=24*;UDG ctr A3G=-4
C[N+]1(C)[C@@H]2CC[C@H]1CC(OC(=O)[C@@H](CO)c1ccccc1)C2 (some centres not stated),-1,20,-2,67*,-3,A3A conf=87*
CCOC(=O)[C@]12Cc3ccccc3[C@H]1N(C(C)C)C(=O)c1ccccc12,-8,/,-7,/,13,
O=C(O)C1C(C(=O)O)C2(Cl)C(Cl)=C(Cl)C1(Cl)C2(Cl)Cl (configuration not stated),-3,1,2,43*,-4,A3A conf=15*;UDG A3A counter=-2
Cc1nn(CCC#N)c2c1P(=S)(N1CCCC1)OC(c1ccc(F)cc1)=N2 (configuration not stated),2,67*,-3,2,26,A3G conf=67*
O=c1[nH]c(=O)n(-c2cccc3ccccc23)c(O)c1/C=N/N1CCCCCC1,5,68*,3,-2,-2,A3G conf=-4;UDG ctr A3G=1
COc1ccc(C(c2nnnn2-c2ccc(OC)cc2)N2CCC(n3c(=O)[nH]c4ccccc43)CC2)cc1 (configuration not stated),-3,/,-7,/,25,
O=C(C1CC(c2ccc(F)cc2)=NO1)N1CCC2(CC1)OCCO2 (configuration not stated),4,-5,3,-1,-11,
O=C(NCCN1CCC2(CC1)C(=O)NCN2c1ccccc1)c1ccc2ccccc2c1,-5,/,-4,/,/,
C/C(=N\N1CCCCC1c1cccnc1)c1c(O)n(C2CCCCC2)c(=S)[nH]c1=O (configuration not stated),4,-3,-10,0,70*,FAS-TE inh conf=10
CCOC(=O)[C@]12Cc3cc(OC)ccc3[C@H]1N(C)C(=O)c1cc(OC)ccc12,-11,/,-14,/,10,
O=C(NCCN1CCC2(CC1)C(=O)NCN2c1ccccc1)c1ccc(Cl)cc1,-1,/,-5,/,/,
COc1cccc(-c2ccc3c(c2)C2c4cnnn4-c4ccccc4C(=O)N2CC3)c1 (configuration not stated),2,/,-8,/,/,
